High-throughput results deposited in PubChem by several laboratories.
PLCb3 inh – blocks human PLC-beta3 enzyme activity. Q01970. Purified PLC-beta3, fluorogenic substrate, fluorescence. inhibition, % at 12.2 µM. hit rate 0.18% among 370,000;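 further: 0% = median of compound wells on plate and 100% = full blocker control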
AHR activator – human AHR activation; P35869; AHR-responsive luciferase reporter cells, luminescence; activation, % at 5 µM; hit rate 2.5% among 320,000; in the data active means activation above about 47%;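 further: 0% = vehicle wells and 100% = reference agonist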
Target sequence (P35869 whole entry, looked up): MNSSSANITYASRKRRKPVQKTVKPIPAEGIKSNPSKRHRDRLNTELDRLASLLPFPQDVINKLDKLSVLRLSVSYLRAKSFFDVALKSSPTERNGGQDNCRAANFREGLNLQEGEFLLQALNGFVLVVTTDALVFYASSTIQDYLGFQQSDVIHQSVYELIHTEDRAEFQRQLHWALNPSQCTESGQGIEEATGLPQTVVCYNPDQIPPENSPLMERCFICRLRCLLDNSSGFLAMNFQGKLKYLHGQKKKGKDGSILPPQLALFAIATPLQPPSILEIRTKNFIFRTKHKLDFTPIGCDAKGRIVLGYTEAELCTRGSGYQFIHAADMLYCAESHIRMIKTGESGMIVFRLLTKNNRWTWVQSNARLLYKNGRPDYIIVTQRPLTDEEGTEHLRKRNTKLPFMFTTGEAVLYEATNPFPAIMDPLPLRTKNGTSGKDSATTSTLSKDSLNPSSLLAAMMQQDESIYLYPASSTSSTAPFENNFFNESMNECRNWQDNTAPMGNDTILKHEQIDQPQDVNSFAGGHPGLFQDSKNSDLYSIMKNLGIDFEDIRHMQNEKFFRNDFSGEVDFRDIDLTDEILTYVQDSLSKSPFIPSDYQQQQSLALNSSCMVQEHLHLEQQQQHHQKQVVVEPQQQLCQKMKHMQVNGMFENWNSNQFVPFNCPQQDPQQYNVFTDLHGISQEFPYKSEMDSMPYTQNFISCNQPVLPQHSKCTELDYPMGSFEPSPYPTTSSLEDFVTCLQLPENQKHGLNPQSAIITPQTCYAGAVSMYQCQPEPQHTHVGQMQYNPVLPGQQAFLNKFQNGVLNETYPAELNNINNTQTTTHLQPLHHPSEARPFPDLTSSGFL
HGIII-sPLA2 inh – Blocks human group III sPLA2 activity; inhibition, % at 12.2 µM; Q9NZ20; hit rate 0.56% among 370,000; AID 743126; QFRET BODIPY PC-A2 liposome hydrolysis, fluorescence;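 active means inhibition above mean plus 3 SD of compounds lying within the high and low control bounds, cut at about 19% in these data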;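 further: 0% = median of test compound wells and 100% = no enzyme DMSO wells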
PLC-gamma1 inh – PLC-gamma1 (human) inhibition, primary screen; inhibition, % at 12.2 µM; purified PLC-gamma1, fluorogenic substrate, fluorescence; hit rate 0.84% among 370,000; in the data active means inhibition above about 9.5%
Yeast superoxide – caloric restriction mimetics inhibiting age-related superoxide in yeast | S. cerevisiae aged cells, superoxide DHE fluorescence; active compounds read low | superoxide response (% of plate mean), % at 10 µM | AID 2690 | hit rate 0.18% among 330,000;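 active means superoxide response under a set limit, about three screen SD below normal, cut at about 65% in these data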;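 further: yeast aged for seven days with compound at 30 °C before DHE staining; 100% = average MFI of all compound-treated wells on the plate with controls excluded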
HIF activator – HIF pathway transcriptional activation | hit rate 0.32% among 300,000 | U2OS HRE-luciferase reporter, luminescence; normalized: DMSO 0%, desferrioxamine 100% | activation, % at 7.5 µM (by protocol);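 active means mean activation of at least 10% of the iron chelator positive control signal, with at least half of replicates also reaching 10%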
PLCgamma1 ctr – inhibits human PLC-gamma1 in PLC-beta3 counter-screen; shares compounds with PLC-gamma1 inh; hit rate 3.1% among 3,300; purified PLC-gamma1, fluorogenic substrate, fluorescence; inhibition, % at 12.3 µM; in the data active means inhibition above about 9.5%
PLCb3 confirm – human PLC-beta3 inhibition, confirmation | inhibition, % at 12.3 µM | shares compounds with PLC-gamma1 inh | purified PLC-beta3, fluorogenic substrate fluorescence | AID 743261 | hit rate 1% among 3,300
An asterisk follows results filed as active; i = inactive; . = not tested or not shown. Only some compounds are listed: those with a hit (about 3.9% of all), similar ones and a draw of the others. Unless noted, no stated cut-off is given here; in the data, active means inhibition above about 11%; inactive means the rest.

SMILES	PLCb3 inh	AHR activator	HGIII-sPLA2 inh	PLC-gamma1 inh	Yeast superoxide	HIF activator	PLCgamma1 ctr	PLCb3 confirm
O=[N+]([O-])c1ncn(Cc2ccccc2Cl)n1	12.6*	0.8	-0.7	6.8	92.9	-0.2	6.4	1.9
O=C(Nc1cccc(S(=O)(=O)C(F)F)c1)c1ccc(S(=O)(=O)N2CCOCC2)cc1	12.7*	2.5	-22.0	3.6	89.3	1.5	0.2	1.1
Cc1ccc(NC(=O)C2C3C=CC4(O3)C2C(=O)N(CCCN2CCCCC2)C4C(=O)NC2CCCCC2)cc1C (stereo not given)	-3.6	0.0	3.1	4.9	110.3	0.0	.	.
COc1cccc(C(=O)N[C@H](C(=O)N2CCC[C@H]2C(=O)NC2CCCC2)c2ccccc2)c1	4.4	.	-0.3	-0.5	.	.	.	.
O=C(Cn1ccc([N+](=O)[O-])n1)Nc1nccs1	7.9	0.8	4.3	9.6*	101.5	-0.2	-1.6	2.8
CCOC(=O)N1CCN(C(=O)C[C@@H]2C[C@@]3(C(=O)OCC)CCC=C3N(Cc3ccc4c(c3)OCO4)C2=O)CC1	-1.1	.	-2.0	9.7*	.	.	-6.7	-2.6
CCCCNC(=O)C[C@@H]1C(=O)N(CCc2ccc(Cl)cc2)/C2=C/CCCCC[C@@]21C(=O)OCC	4.6	.	-13.0	0.8	.	.	.	.
CCn1cc(C(=O)O)c(=O)c2cnc(N3CCN(C(=S)NC(=O)c4ccc(Cl)cc4Cl)CC3)nc21	5.3	2.0	7.3	10.0*	102.2	-0.3	-16.1	-7.3
O=C(CN1CCN(c2ccc(F)cc2)CC1)NC(=O)NCc1ccco1	-6.3	-2.2	11.8	2.8	106.8	0.2	.	.
C(=C\c1ccccc1)/CN1CCN(C(c2ccccc2)c2nnnn2Cc2ccccc2)CC1 (stereo not given)	0.5	.	-16.4	5.0	.	.	.	.
COC(=O)c1cn(CC(=O)NCc2ccco2)c2ccccc12	5.5	4.9	3.7	13.0*	95.1	-23.8	-4.8	-3.3
CC(=O)Nc1c([N+](=O)[O-])cc2[nH]c(=O)[nH]c2c1[N+](=O)[O-]	11.5*	2.9	9.3	12.4*	100.1	0.0	-7.1	0.0
O=[N+]([O-])c1ccc(C(O)C(CO)NC(=S)Nc2ccccc2)cc1 (stereo not given)	-1.1	-3.5	16.5	9.8*	94.5	-0.6	-5.6	0.6
O=[N+]([O-])c1ccc(N2CCN(Cc3ccc([N+](=O)[O-])o3)CC2)cc1	-0.2	.	-2.9	9.8*	99.9	1.5	0.7	1.7
CCOc1ccc(CCNC(=O)c2cc3sccc3n2Cc2ccccc2)cc1OCC	3.7	.	-6.6	0.6	.	.	.	.
NC(=O)c1cc[n+](Cc2ccc([N+](=O)[O-])cc2)cc1	-7.3	2.1	5.9	0.5	102.7	-1.8	.	.
Cc1cccc(NC(=O)c2ccc(Cl)c(NC(=O)c3ccncc3)c2)c1C	-3.8	-1.1	9.4	1.8	105.9	-0.3	.	.
N#Cc1ccccc1OCC(=O)NNC(=O)CCC1CCCC1	0.6	1.7	-12.5	11.7*	104.9	.	-5.8	-3.1
CSC[C@H]1CN(c2ccccc2)C(=O)[C@@H]1CC(=O)Nc1ccccc1	9.2	.	-7.2	9.5*	.	.	-5.6	-0.9
CC(C)N(C(=O)Cn1c(SCC(=O)NC2CC2)nc2ccccc21)C(C)C	-2.4	0.1	7.2	1.3	85.4	0.1	.	.
CC1(C)N([O-])C(c2ccccc2)=C[N+](=O)C1(C)C	8.8	-0.6	11.9	10.5*	109.3	-0.1	-5.5	0.4
Fc1ccc(NC(=S)Nc2ccccc2OC(F)F)cc1Cl	2.6	1.4	-4.5	-0.2	95.7	0.2	.	.
O=S(=O)(c1ccc(Br)s1)N1CCN(CCc2ccccc2)CC1	2.3	0.6	1.0	-1.8	85.4	.	.	.
COc1ccc(CCNC(=O)CN2C(=O)c3cccc4cccc(c34)C2=O)cc1OC	0.2	4.2	14.3	2.1	89.7	-0.4	.	.
Cc1ccc(NC(=O)Nc2ccc3c(c2)OCO3)nc1	3.7	12.0	0.1	6.4	95.1	2.1	.	.
SMILES	PLCb3 inh	AHR activator	HGIII-sPLA2 inh	PLC-gamma1 inh	Yeast superoxide	HIF activator	PLCgamma1 ctr	PLCb3 confirm
CC(=O)NC(c1cccc(F)c1)c1nc(/C=C/c2ccccc2)cs1 (stereo not given)	8.1	.	-35.8	10.2*	.	.	-8.1	-6.4
Cc1cc(C)n2nc(C)c(-c3ccc(Cl)cc3)c2n1	-80.3	6.5	-2.3	-70.0	106.1	-21.5	.	.
C=CCC[C@@H](Cc1ccc(F)cc1)C(=O)OC[C@@H](Cc1c[nH]c2ccccc12)NC(=O)[C@H](CC=C)CC(=O)NCCO	10.7*	1.5	-95.8	5.1	86.5	.	-9.4	-3.3
CCOc1ccccc1C(=O)N/N=C/c1cccc2cccnc12	7.3	32.1	-8.7	14.0*	103.8	0.7	-6.7	-0.9
CCCS(=O)(=O)NC(=O)C1(C)CCN(C(=O)c2cc(C)nn2C(C)(C)C)C1 (stereo not given)	-0.1	.	-4.2	9.8*	.	.	-1.8	0.3
OC1OC2COC(c3ccccc3)OC2C(O)C1O (stereo not given)	11.3*	.	1.8	6.1	.	.	-5.3	-3.9
O=C(OC12CCCN(C1)/C(=C/c1cccc(Cl)c1)C2)C1CCCCC1 (stereo not given)	-2.8	.	0.0	1.8	.	.	.	.
CCc1ccccc1NC1Nc2cc(C)nn2S1 (stereo not given)	-3.6	3.7	11.9	-2.9	116.9	-0.4	.	.
C[C@H](CO)N1C[C@H](C)[C@@H](CN(C)C(=O)NC2CCCCC2)Oc2ccc(NS(=O)(=O)c3ccc(F)cc3)cc2C1=O	-0.3	-1.0	-3.3	-1.1	99.7	.	.	.
O=C(c1cccc(C(F)(F)F)c1)N1CCOC12CCN(c1ncc(C(F)(F)F)cc1Cl)CC2	1.9	0.4	16.5	10.8*	97.3	-1.1	-5.0	-3.3
O=C(Nc1ccccc1)Nc1nc2ncccn2c1-c1ccc(C(F)(F)F)cc1	i	.	12.1	-489.1	.	.	.	.
C=CC[C@@H](CC(=O)N[C@H](CO)Cc1ccccc1)C(=O)N[C@@H](COC(=O)[C@@H](CC=C)CC(=O)OC(C)(C)C)Cc1c[nH]c2ccccc12	2.6	2.1	-90.0	11.9*	104.4	.	-4.6	2.5
COc1cccc(OC)c1C1=CC(=O)C[C@H](c2ccc3c(c2)OCO3)C1	-0.9	41.2	-2.0	-1.9	103.7	.	.	.
C=CC[C@@H](CC(=O)N(CCO)Cc1ccccc1)C(=O)N[C@@H](C)COC(=O)[C@@H](CC=C)CC(=O)OC(C)(C)C	7.8	-0.9	-7.8	11.2*	91.5	.	3.3	3.1
CC(=O)c1ccc(N2CCN(S(=O)(=O)c3cccc4nsnc34)CC2)cc1	5.5	-3.3	9.8	10.0*	107.4	-0.4	-1.7	3.3
Clc1ccc2c(NCc3cccs3)ncnc2c1	-11.8	21.9	-4.9	-4.6	95.0	0.8	.	.
CCOC(=O)c1c(C)n(CCNC(C)=O)c2ccc(O)cc12	4.1	3.2	3.3	-0.4	98.7	0.0	.	.
